Results filed as inconclusive are left out. Active and inactive are the calls of the source. Rule for the calls, unless noted: active = hit-call score of the fitted dose curve at least 0.9, where 1 is the maximum; inactive = score below 0.9.
Legend:
[1] = read-out: Monokine induced gamma interferon (MIG), CXCL9 (gene 4283); test: BSK_3C_MIG: BioMAP Diversity Plus: 3C Assay for Monokine induced gamma interferon (MIG) Biomarker Activity (AID 2283021); conditions: primary human endothelial cells (HUVEC); actives raise or lower the signal;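 for AC50: MIG protein level measured by immunoassay in the treated endothelial cultures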
Summary of the method: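 HUVEC primary endothelial cultures dosed with chemical; MIG quantified by ELISA at 24 h. Data fitted bidirectionally against DMSO control, with parallel SRB total-protein staining for cytotoxicity.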

[2] = biological target: human Vitamin D Receptor (VDR), VDR (gene 7421) (UniProt P11473); test: ATG_VDR_TRANS: Attagene TRANS-FACTORIAL HepG2 Assay for human Vitamin D Receptor (VDR) (AID 2283022; active = hit-call score of the fitted dose curve at least 0.9, where 1 is the maximum)
Summary of the method: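 Transactivation by an exogenous VDR-Gal4 chimera in transiently transfected HepG2 cells was measured as reporter transcript level 24 hours after chemical treatment. RT-PCR products were analysed by capillary electrophoresis and fitted in the positive direction relative to DMSO.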

[3] = BSK_3C_SRB: Viability Assessment in the BioMAP Diversity Plus: 3C Assay (AID 2283023); conditions: primary human endothelial cells (HUVEC);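 note: fitted both ways against DMSO so a hit may be signal rise or drop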
Summary of the method: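 Cytotoxicity readout in parallel HUVEC 3C cultures: after 24 h compound exposure, cells fixed with 10% TCA, stained with 0.1% SRB and read at 560 nm. Gain or loss relative to DMSO fitted.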

[4] = read-out: Matrix Metallopeptidase 1 (MMP1), MMP1 (gene 4312); test: BSK_BE3C_MMP1: BioMAP Diversity Plus: BE3C Assay for Matrix Metallopeptidase 1 (MMP1) Biomarker Activity (AID 2283024); conditions: primary human bronchial epithelial cells; actives raise or lower the signal
Summary of the method: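 Human primary bronchial epithelial cells (BE3C system) dosed for 24 h; MMP-1 quantified by ELISA. Bidirectional fit against DMSO; cytotoxicity tracked in parallel cultures by SRB total-protein staining.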

[5] = BSK_3C_Vis: BioMAP Diversity Plus: 3C Assay for Morphology Visualization (AID 2283025); conditions: primary human endothelial cells (HUVEC);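 note: fitted both ways so gain or loss versus DMSO counts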;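 for AC50: light microscopy image of cell morphology used as background control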
Summary of the method: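 Human umbilical vein endothelial cell morphology was inspected by light microscopy 24 h after chemical dosing; scored bidirectionally relative to DMSO.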

[6] = read-out: Pselectin, SELP (gene 6403); test: BSK_4H_Pselectin: BioMAP Diversity Plus: 4H Assay for Pselectin Biomarker Activity (AID 2283026); conditions: primary human endothelial cells (HUVEC); actives raise or lower the signal
Summary of the method: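 Primary human umbilical vein endothelial cells were treated 24 h, and cell-surface P-selectin was then quantified by ELISA. Bidirectional fit versus DMSO; cytotoxicity checked in parallel cultures by SRB total-protein staining.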

[7] = BSK_4H_SRB: Viability Assessment in the BioMAP Diversity Plus: 4H Assay (AID 2283027); conditions: primary human endothelial cells (HUVEC);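 note: cells exposed to compound for 24 h before staining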;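 for AC50: curves fitted both ways versus DMSO so AC50 may be loss or gain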
Summary of the method: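 Human umbilical vein endothelial cells, 24 h after chemical dosing; total protein measured by 0.1% sulforhodamine B staining after 10% TCA fixation, read at 560 nm. Bidirectional fitting against DMSO.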

[8] = BSK_BE3C_SRB: Viability Assessment in the BioMAP Diversity Plus: BE3C Assay (AID 2283028); conditions: primary human bronchial epithelial cells;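 for AC50: fitted both ways so AC50 may mark signal gain or loss versus DMSO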
Summary of the method: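 Cytotoxicity read-out: SRB (0.1%) staining of TCA-fixed (10%) human lung bronchial epithelial cells, absorbance 560 nm, 24 h post-dosing. Curves fitted both directions relative to DMSO.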

[9] = read-out: Thrombomodulin, THBD (gene 7056); test: BSK_3C_Thrombomodulin: BioMAP Diversity Plus: 3C Assay for Thrombomodulin Biomarker Activity (AID 2283029); conditions: primary human endothelial cells (HUVEC); actives raise or lower the signal
Summary of the method: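 Human umbilical vein endothelial cells were exposed to chemicals for 24 h; cell-surface thrombomodulin quantified by ELISA, with bidirectional fitting against DMSO baseline.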

[10] = read-out: Urokinase-type plasminogen activator receptor (uPAR), PLAUR (gene 5329); test: BSK_4H_uPAR: BioMAP Diversity Plus: 4H Assay for Urokinase-type plasminogen activator receptor (uPAR) Biomarker Activity (AID 2283030); conditions: primary human endothelial cells (HUVEC); actives raise or lower the signal
Summary of the method: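 uPAR level read by ELISA on HUVEC cultures (BioMAP 4H) 24 h post-dosing, analyzed for gain or loss relative to DMSO. Parallel SRB staining assessed overt cytotoxicity.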

[11] = read-out: Vascular endothelial growth factor receptor 2 (Homo sapiens) (UniProt P35968); test: BSK_4H_VEGFRII: BioMAP Diversity Plus: 4H Assay for Vascular endothelial growth factor receptor 2 (VEGFR2) Biomarker Activity (AID 2283031); conditions: primary human endothelial cells (HUVEC); actives raise or lower the signal;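 for AC50: cell-surface VEGFR2 protein level quantified by ELISA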
Summary of the method: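 Measured by ELISA after 24 h of compound treatment: VEGFR2 on primary human umbilical vein endothelial cells, fitted in both directions relative to DMSO. Parallel cultures received SRB staining (560 nm) for overt cytotoxicity.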

[12] = read-out: Human Leukocyte Antigen - DR isotype (HLADR), HLA-DRA (gene 3122); test: BSK_BE3C_HLADR: BioMAP Diversity Plus: BE3C Assay for Human Leukocyte Antigen - DR isotype (HLADR) Biomarker Activity (AID 2283032); conditions: primary human bronchial epithelial cells; actives raise or lower the signal
Summary of the method: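 Human primary bronchial epithelial cells (BE3C system) exposed to compound for 24 hours; cell-surface HLA-DR measured by ELISA, fitted bidirectionally relative to DMSO. Total protein by SRB in parallel cultures tracked cytotoxicity.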

[13] = read-out: Vascular cell adhesion molecule 1 (VCAM1), VCAM1 (gene 7412); test: BSK_4H_VCAM1: BioMAP Diversity Plus: 4H Assay for Vascular cell adhesion molecule 1 (VCAM1) Biomarker Activity (AID 2283033); conditions: primary human endothelial cells (HUVEC); actives raise or lower the signal
Summary of the method: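 Primary human umbilical vein endothelial cells, 4H stimulation system, treated for 24 h; cell-surface VCAM-1 quantified by ELISA. Bidirectional fitting against DMSO; cytotoxicity tracked by SRB total-protein staining in parallel cultures.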

[14] = read-out: Interferon-gamma inducible Protein 10 (IP10), CXCL10 (gene 3627); test: BSK_BE3C_IP10: BioMAP Diversity Plus: BE3C Assay for Interferon-gamma inducible Protein 10 (IP10) Biomarker Activity (AID 2283034); conditions: primary human bronchial epithelial cells; actives raise or lower the signal
Summary of the method: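 Primary human bronchial epithelial cells, with IP-10 measured by ELISA 24 hours after chemical dosing. Bidirectional fit against DMSO; cytotoxicity checked by SRB total protein staining in parallel cultures.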

[15] = read-out: Monokine induced gamma interferon (MIG), CXCL9 (gene 4283); test: BSK_BE3C_MIG: BioMAP Diversity Plus: BE3C Assay for Monokine induced gamma interferon (MIG) Biomarker Activity (AID 2283035); conditions: primary human bronchial epithelial cells; actives raise or lower the signal
Summary of the method: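 Primary human bronchial epithelial cells treated for 24 h; MIG levels measured by ELISA, fitted bidirectionally versus DMSO. Parallel SRB total-protein staining assessed cytotoxicity.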

[16] = read-out: Plasminogen activator inhibitor-1 (PAI1), SERPINE1 (gene 5054); test: BSK_BE3C_PAI1: BioMAP Diversity Plus: BE3C Assay for Plasminogen activator inhibitor-1 (PAI1) Biomarker Activity (AID 2283037); conditions: primary human bronchial epithelial cells; actives raise or lower the signal
Summary of the method: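 Primary human bronchial epithelial cells (BE3C system) exposed 24 h; PAI-1 quantified by ELISA. Parallel sulforhodamine B staining of total protein flags cytotoxicity. Bidirectional fit versus DMSO.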

[17] = read-out: urokinase plasminogen activator (uPA), PLAU (gene 5328); test: BSK_BE3C_uPA: BioMAP Diversity Plus: BE3C Assay for urokinase plasminogen activator (uPA) Biomarker Activity (AID 2283038); conditions: primary human bronchial epithelial cells; actives raise or lower the signal
Summary of the method: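 ELISA for uPA on human primary bronchial epithelial cultures 24 h post-treatment, gain or loss against DMSO. Parallel SRB staining (0.1% after 10% TCA fixation, 560 nm) assessed overt cytotoxicity.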

[18] = read-out: Urokinase-type plasminogen activator receptor (uPAR), PLAUR (gene 5329); test: BSK_BE3C_uPAR: BioMAP Diversity Plus: BE3C Assay for Urokinase-type plasminogen activator receptor (uPAR) Biomarker Activity (AID 2283039); conditions: primary human bronchial epithelial cells; actives raise or lower the signal
Summary of the method: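 Primary human bronchial epithelial cells dosed for 24 h; uPAR quantified by ELISA with bidirectional fitting against DMSO. Overt cytotoxicity assessed in parallel cultures by SRB total-protein staining (0.1% SRB, 560 nm).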

[19] = read-out: Interleukin-6 (IL6), IL6 (gene 3569); test: BSK_CASM3C_IL6: BioMAP Diversity Plus: CASM3C Assay for Interleukin-6 (IL6) Biomarker Activity for (AID 2283040); conditions: primary human coronary artery smooth muscle cells; actives raise or lower the signal
[20] = read-out: Transforming growth factor beta 1 (TGFb1), TGFB1 (gene 7040); test: BSK_BE3C_TGFb1: BioMAP Diversity Plus: BE3C Assay for Transforming growth factor beta 1 (TGFb1) Biomarker Activity (AID 2283036); conditions: primary human bronchial epithelial cells; actives raise or lower the signal
Summary of the method: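 Primary human bronchial epithelial cells dosed with chemical; TGF-b1 measured by ELISA 24 h after dosing. Bidirectional curve fitting against DMSO negative control; SRB total-protein staining in parallel cultures gauged cytotoxicity.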

Measured: AC50

human Vitamin D Receptor (VDR), VDR (gene 7421), sequence (P11473 whole entry, looked up, the tested form may be a part): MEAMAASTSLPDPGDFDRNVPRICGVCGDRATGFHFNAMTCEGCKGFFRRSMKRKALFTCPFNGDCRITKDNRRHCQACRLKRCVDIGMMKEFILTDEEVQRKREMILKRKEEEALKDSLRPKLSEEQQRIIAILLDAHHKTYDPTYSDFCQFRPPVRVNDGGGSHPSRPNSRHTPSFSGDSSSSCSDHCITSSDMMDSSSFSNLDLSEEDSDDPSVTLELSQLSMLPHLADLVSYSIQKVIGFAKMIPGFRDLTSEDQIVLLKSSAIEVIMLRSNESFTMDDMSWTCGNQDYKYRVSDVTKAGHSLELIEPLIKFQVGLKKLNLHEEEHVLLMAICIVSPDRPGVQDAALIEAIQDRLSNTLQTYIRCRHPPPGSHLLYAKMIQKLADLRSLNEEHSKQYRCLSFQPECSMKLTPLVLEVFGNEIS

CO[C@@H]1[C@H](OC(=O)NC(=O)CCl)CC[C@]2(CO2)[C@H]1[C@@]1(C)O[C@@H]1CC=C(C)C
inactive: [1] | [2] | [3] | [4] | [5] | [7] | [8] | [9] | [10] | [11] | [15] | [17] | [19]
active: [6] 2.09 µM | [12] 7.85 µM | [13] 6.62 µM | [14] 9.12 µM | [16] 6.98 µM | [18] 5.83 µM

c1ccc(N=Nc2ccccc2)cc1
inactive: [1] | [2] | [3] | [4] | [5] | [6] | [7] | [8] | [9] | [10] | [11] | [12] | [13] | [14] | [15] | [16] | [17] | [18] | [19]

O=C(Nc1ccccc1)c1ccccc1I
inactive: [1] | [3] | [4] | [5] | [6] | [7] | [8] | [9] | [10] | [11] | [12] | [13] | [14] | [15] | [20] | [16] | [17] | [18] | [19]

CCC[CH2][Sn]([Cl])([CH2]CCC)[CH2]CCC
active: [1] 0.148 µM | [2] 1.92 µM | [3] 0.148 µM | [4] 0.148 µM | [5] 5.57 µM | [6] 0.148 µM | [7] 0.148 µM | [8] 0.148 µM | [9] 0.486 µM | [10] 0.148 µM | [12] 0.215 µM | [13] 0.148 µM | [14] 0.324 µM | [15] 0.162 µM | [20] 0.147 µM | [16] 0.146 µM | [17] 0.148 µM | [18] 0.148 µM | [19] 1.5 µM

CC(C)(OOC(C)(C)c1ccccc1)c1ccccc1
active: [1] 29.3 µM | [3] 36.5 µM | [4] 11.4 µM | [5] 37.5 µM | [6] 35.9 µM | [7] 32.3 µM | [11] 37.3 µM | [12] 27.7 µM | [13] 26.4 µM | [18] 11.6 µM
inactive: [2] | [8] | [9] | [10] | [14] | [15] | [16] | [17] | [19]

c1ccc(NNc2ccccc2)cc1
inactive: [1] | [2] | [3] | [4] | [5] | [6] | [7] | [8] | [9] | [10] | [11] | [12] | [13] | [14] | [15] | [16] | [17] | [18] | [19]

CC(C)COC(=O)c1ccccc1C(=O)OCC(C)C
active: [3] 31.5 µM | [13] 14.1 µM
inactive: [1] | [4] | [5] | [6] | [7] | [8] | [9] | [10] | [11] | [12] | [14] | [15] | [20] | [16] | [17] | [18] | [19]

— PubChem BioAssay (EPA / NIEHS)
